# Where “and” joins values, the source holds several entries; their conditions need not be identical. Equal values may be shown once. Calls of active or inactive are those of the source.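 How the source made its calls, unless noted: active means compounds whose cell count with miR-34 switched on is under 0.7 times the count with it off; inactive means the rest.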 Where a SMILES comes first, the peptide text is derived from it. [ ]: non-standard residue; d: D form.
# Assays:
# [1] = test system: Aerobactin synthetase IucA (Klebsiella pneumoniae); experiment: IucA aerobactin synthetase inhibitors, biochemical, Tocris library, absorbance (AID 1345561; call rule not given here;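 further: 100% = enzyme without compound and 0% = no enzyme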); conditions: purified IucA enzyme assay, absorbance (OD) read-out; stronger effect = lower value;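 tested at 8 µM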
# [2] = sensitizers of A549 cells to miR-34 induction, primary screen, imaging, A549 dox-inducible miR-34, nuclei and caspase counts (AID 1347080); conditions: A549 miR-34 inducible, Hoechst nuclei count, 48 h
# [3] = viability rescue of complex I mutant cybrids, primary screen, cell-based, galactose medium, ATP luminescence (AID 1645843;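 active means z-score of at least 1.8 in each of two replicates, scored against plate mean and spread of sample wells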;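 further: positive z means more ATP and so rescue of galactose-driven cybrid death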); conditions: complex I mutant cybrid cells, 72 h, stronger effect = higher value
# [4] = stronger effect = lower value, cell number ratio, induced over uninduced
# [5] = measured here: relative caspase fold change +Dox/-Dox
# [6] = measured here: total cells with miR-34 induction, stronger effect = lower value
# [7] = measured here: total cells without miR-34 induction
SMILES,remaining activity [1],"fold change [2, 4]","fold change [2, 5]","cell count [2, 6]","cell count [2, 7]",z-score [3]
Ic1cc(-c2ccccc2)ncn1,120% (inactive),0.965 (inactive),1.73,8200,8500,0.11 (inactive)
COc1cccc(NC(=O)/C=C/c2ccc(Cl)cc2)c1,93.6% (inactive),0.9 (inactive),1.32,5860,6510,0.75 (inactive)
O=C(NCCN1CCCCC1)c1ccc(I)cc1,103% (inactive),0.954 (inactive),0.747,9320,9760,0.155 (inactive)
OC[C@H]1O[C@@H](n2cnc3c(N[C@H]4CCC[C@@H]4O)ncnc32)[C@H](O)[C@@H]1O,116% (inactive),0.959 (inactive),0.92,8820,9190,0.09 (inactive)
CCN(CC)CCCCC1CCN(CC(=O)N2c3ccccc3C(=O)Nc3cccnc32)CC1,105% (inactive),0.936 (inactive),1.52,8520,9110,-0.225 (inactive)
C1CC[C@H]2[N]=[Pt]=[N][C@@H]2C1.O=C(O)C(=O)O,86.1% (inactive),0.928 (inactive),1.09,4040,4350,3.04 (active)
CCC(=O)NC1Cc2ccccc2C(c2ccccc2)C1 (stereo not given),124% (inactive),1.02 (inactive),1.01,8500,8340,0.46 (inactive)
CCCc1c(OCCCOc2ccc(OCC(=O)O)cc2)ccc(CC=O)c1O,117% (inactive),0.911 (inactive),0.927,9560,10500,1.5 (inactive)
Nc1nc(-c2ccc(Cl)c(Cl)c2)c(-c2ccncc2)s1,110% (inactive),0.959 (inactive),1.23,8510,8870,1.59 (inactive)
CCS(=O)(=O)N(C)[C@H]1c2cc(C#N)ccc2OC(C)(C)[C@@H]1O,111% (inactive),0.889 (inactive),1.89,8640,9720,0.545 (inactive)
O=C(O)c1cc(Oc2ccc([N+](=O)[O-])cc2)cc(Oc2ccc([N+](=O)[O-])cc2)c1,113% (inactive),0.979 (inactive),0.988,8410,8600,1.39 (inactive)
CCCCC1CCC(c2nc(-c3ccncc3)no2)CC1 (stereo not given),122% (inactive),0.974 (inactive) and 0.949 (inactive),0.608 and 1.14,5260 and 8140,5400 and 8570,-0.62 (inactive)
O=c1[nH]c2cc(Cl)ccc2c(O)c1-c1cccc(Oc2ccccc2)c1,103% (inactive),0.963 (inactive),0.827,8760,9100,0.335 (inactive)
O=[N+]([O-])c1ccccc1S(=O)(=O)NCC1CCC(CNCC2CCc3ccccc3C2)CC1 (stereo not given),97.1% (inactive),0.747 (inactive),1.77,2050,2740,-0.675 (inactive)
CCCNC(=O)N1N=C(c2ccc(N)cc2)c2cc3c(cc2C1C)OCO3 (stereo not given),101% (inactive),0.903 (inactive),1.06,8160,9040,0.065 (inactive)
CCOC(=O)C1=C(C)NC(c2ccccc2)=C(C(=O)OCc2ccc([N+](=O)[O-])cc2)C1C#Cc1ccccc1 (stereo not given),124% (inactive),0.924 (inactive),0.543,7910,8560,0.3 (inactive)
COc1cc2c(cc1OC)C(c1ccc(N)cc1)=NNC(=O)C2,103% (inactive),1.07 (inactive),0.53,4030,3760,0.045 (inactive)
CCOC(=O)c1ncc2[nH]c3cccc(OC(C)C)c3c2c1C,96.4% (inactive),0.924 (inactive),0.813,5120,5540,-0.64 (inactive)
O=C(O)Cc1cc2ccccc2nc1C(=O)O,129% (inactive),0.938 (inactive),1.06,8250,8790,0.145 (inactive)
N[C@@H](CC(=O)Nc1ccc(Oc2cc(F)c(F)cc2Br)cc1)C(=O)O,98.2% (inactive),0.952 (inactive),1.1,7870,8270,0.265 (inactive)
O=C(O)COc1ccc(OCCNC[C@@H](O)COc2ccccc2)cc1,89.3% (inactive),0.984 (inactive),1.02,8850,8990,0.955 (inactive)
O=C(NCCCN1CCC2(CC1)OCc1ccccc12)[C@H]1CCCN1Cc1ccccc1,123% (inactive),0.953 (inactive),1.86,7790,8180,-0.88 (inactive)
CCCCCCCCC(=O)NCc1cc(OC)c(O)cc1I,120% (inactive),0.949 (inactive),0.652,8140,8580,-0.615 (inactive)
Cn1cnnc1Sc1c([N+](=O)[O-])ncn1C,103% (inactive),0.949 (inactive),1.89,8370,8820,-0.12 (inactive)
CC(C)c1ccc2c(c1)CC[C@H]1[C@](C)(CN)CCC[C@]21C,101% (inactive),0.931 (inactive) and 0.9 (inactive),0.286 and 1.62,5370 and 346,5760 and 384,-0.56 (inactive)
CC1(C)C[C@@H]1C(=O)N/C(=C\CCCCSC[C@@H](N)C(=O)O)C(=O)O,102% (inactive),0.976 (inactive),1.46,9200,9420,-0.005 (inactive)
CCC1(c2ncc[nH]2)Cc2ccccc2O1 (stereo not given),118% (inactive),0.963 (inactive),0.89,9330,9690,0.05 (inactive)
CC(C)NCCN(C(C)C)S(=O)(=O)c1ccc(Cl)cc1Cl,113% (inactive),0.946 (inactive),1.35,9040,9560,-0.215 (inactive)

SMILES,remaining activity [1],"fold change [2, 4]","fold change [2, 5]","cell count [2, 6]","cell count [2, 7]",z-score [3]
c1ccc(C2NNCC2c2ccnc3ccccc23)nc1 (stereo not given),101% (inactive),0.908 (inactive),1.57,8690,9570,-0.15 (inactive)
N[C@@H](Cc1cc(CP(=O)(O)O)cc(-c2ccccc2Cl)c1)C(=O)O,118% (inactive),0.967 (inactive),1.52,9360,9670,0.225 (inactive)
OC(c1ccccc1)C1CCN(CCc2ccccc2)CC1 (stereo not given),96.8% (inactive),0.917 (inactive),0.92,8660,9440,-0.035 (inactive)
CC1(C(=O)O)NCCc2cc(O)c(O)cc21 (stereo not given),123% (inactive),0.987 (inactive),0.804,8540,8650,-0.015 (inactive)
CN(C)[C@@H]1CCc2[nH]c3ccc(NC(=O)c4ccc(F)cc4)cc3c2C1,77.6% (inactive),0.87 (inactive),1.77,8840,10200,0.495 (inactive)
c1ccc2nc(C3=NCCN3)cnc2c1,98.4% (inactive),0.983 (inactive),0.854,9150,9300,0.085 (inactive)
CCCCC(=O)NCCc1c(Cc2ccccc2)[nH]c2ccccc12,108% (inactive),0.933 (inactive),0.702,6310,6770,0.26 (inactive)
COc1cc(N)c(Cl)cc1C(=O)OCCCN1CCCCC1,102% (inactive),0.975 (inactive),0.823,9460,9700,0.255 (inactive)
N[C@H]1CCN(O)C1=O,122% (inactive),1.02 (inactive),0.709,8480,8300,-0.005 (inactive)
O=C(O)COc1cccc(-c2ocnc2-c2nc(-c3ccccc3)c(-c3ccccc3)o2)c1,118% (inactive),0.961 (inactive),0.827,8540,8890,0.465 (inactive)
CC(=O)NCC(=O)N[C@H](CCC(=O)O)C(=O)O (Ac-Gly-[dE]-OH),103% (inactive),0.899 (inactive),0.513,9020,10000,-0.245 (inactive)
CCCN(C/C=C/I)C1CCc2cccc(O)c2C1 (stereo not given),123% (inactive),0.893 (inactive),1.14,8040,9000,-0.945 (inactive)
NC(C(=O)O)c1ccc(C(=O)O)c(O)c1 (stereo not given),93.9% (inactive),0.966 (inactive),1.12,9030,9350,-0.31 (inactive)
O=c1[nH]ccc2c(S(=O)(=O)N3CCCNCC3)cccc12,105% (inactive),0.922 (inactive),0.813,9480,10300,-0.145 (inactive)
NC(C(=O)O)c1cc(O)cc(O)c1 (stereo not given),101% (inactive),0.987 (inactive),0.844,9310,9430,-0.435 (inactive)
CC(N)(C(=O)O)c1ccc(-c2nn[nH]n2)cc1 (stereo not given),94.5% (inactive),0.913 (inactive),0.762,8200,8980,1.42 (inactive)
C=C1C(=O)O[C@@H]2/C=C(\C)CC/C=C(\C)CC[C@@H]12,118% (inactive),1.04 (inactive),1.29,8100,7810,-0.605 (inactive)
COc1ccc(NC(=O)c2cc(OCCCN(C)C)nn2Cc2ccccc2)cc1,99.8% (inactive),0.937 (inactive),1.3,8250,8810,-0.3 (inactive)
CC(=O)NCCc1c(Cc2ccccc2)[nH]c2ccccc12,105% (inactive),1.03 (inactive),0.867,7430,7230,0.025 (inactive)
N[C@@H](C(=O)O)[C@@H](OCc1ccccc1)C(=O)O (racemic),110% (inactive),0.921 (inactive),1.02,8010,8700,0.315 (inactive)
N[C@@H](Cn1ccc(=O)n(Cc2ccccc2C(=O)O)c1=O)C(=O)O,102% (inactive),0.972 (inactive),1.26,8660,8900,0.025 (inactive)
Cc1ccccc1N=C(N)Nc1ccccc1C,93.4% (inactive),0.944 (inactive),0.72,8710,9220,-0.035 (inactive)
CCCCCCNC(=O)Nc1ccc(S(=O)(=O)Nc2ccc(CCNC[C@H](O)COc3ccc(O)cc3)cc2)cc1,94.3% (inactive),0.938 (inactive),1.32,8320,8870,-0.435 (inactive)
CN1CCN(CCc2ccc(Cl)c(Cl)c2)CC1,124% (inactive),1.04 (inactive),1.01,7800,7520,-0.73 (inactive)
COc1oc(=O)c2cc(N)ccc2c1Cl,95.9% (inactive),0.989 (inactive),1.44,8640,8740,-0.37 (inactive)
COc1ccc(S(=O)(=O)N2c3ccc(Cl)cc3[C@](O)(c3ccccc3Cl)[C@@H]2C(=O)N2CCC[C@H]2C(N)=O)cc1OC,97.7% (inactive),0.908 (inactive),1.22,8610,9480,0.855 (inactive)
Cc1nn(C)c2nc(NNC(=O)Nc3cc(Cl)nc(Cl)c3)cc(C(C)C)c12,121% (inactive),0.867 (inactive) and 1.06 (inactive),1.04 and 1.03,5060 and 4050,5840 and 3820,-0.55 (inactive)
